# From the supplement of paper PMC6992640
# System: HCI01 (cells of a triple-negative basal-like breast cancer xenograft)
# Experiment: cell viability of combination (% of vehicle); higher = less cytotoxic
# Details: 1 µM; 72 h; partner dose: 10 nM
# Procedure: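 PDX cells were treated for 72 h with each drug at 1 µM plus carfilzomib (10 nM; 100 nM for WHIM2). Luciferase viability is expressed as percent of vehicle.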
row,SMILES,cell viability of combination
1,Cc1cc(C(C#N)c2ccc(Cl)cc2)c(Cl)cc1NC(=O)c1cc(I)cc(I)c1O (stereo not given) [Closantel] + CC(C)C[C@H](NC(=O)[C@H](CCc1ccccc1)NC(=O)CN1CCOCC1)C(=O)N[C@@H](Cc1ccccc1)C(=O)N[C@@H](CC(C)C)C(=O)[C@@]1(C)CO1 [Carfilzomib],70.3
2,Cc1cc(C(C#N)c2ccc(Cl)cc2)c(Cl)cc1NC(=O)c1cc(I)cc(I)c1[O-].[Na+] (stereo not given) [Closantel Sodium] + CC(C)C[C@H](NC(=O)[C@H](CCc1ccccc1)NC(=O)CN1CCOCC1)C(=O)N[C@@H](Cc1ccccc1)C(=O)N[C@@H](CC(C)C)C(=O)[C@@]1(C)CO1 [Carfilzomib],68.9
3,CCCCCCCCCCCCCCCC[N+](C)(C)C.[Br-] [Cetrimonium Bromide (CTAB)] + CC(C)C[C@H](NC(=O)[C@H](CCc1ccccc1)NC(=O)CN1CCOCC1)C(=O)N[C@@H](Cc1ccccc1)C(=O)N[C@@H](CC(C)C)C(=O)[C@@]1(C)CO1 [Carfilzomib],72.8
4,CCCCCCCCCCCC[N+](C)(C)CCOc1ccccc1.[Br-] [Domiphen Bromide] + CC(C)C[C@H](NC(=O)[C@H](CCc1ccccc1)NC(=O)CN1CCOCC1)C(=O)N[C@@H](Cc1ccccc1)C(=O)N[C@@H](CC(C)C)C(=O)[C@@]1(C)CO1 [Carfilzomib],71.1
5,CCCCCCCCCCCCCCCC[n+]1ccccc1.[Cl-] [Cetylpyridinium Chloride] + CC(C)C[C@H](NC(=O)[C@H](CCc1ccccc1)NC(=O)CN1CCOCC1)C(=O)N[C@@H](Cc1ccccc1)C(=O)N[C@@H](CC(C)C)C(=O)[C@@]1(C)CO1 [Carfilzomib],77
